The first experiment addresses CRTAM. Briefly: pooled miR-30 sensor sort-seq; sequence = guide strand. Particulars: shRNA.
TAGTATTACATTTCTTCCCATC gave a sensor-assay potency score (higher = more potent) of -0.999.

Take TTTTGCTTTCTGATAACTGAAG: the sensor-assay potency score (higher = more potent) is -1.15.

Consider TTTGCTTCTGAGTACAACTTTG, for which the sensor-assay potency score (higher = more potent) was -0.892.

TTAAACTACAAGCTTTATGTGC came in with a sensor-assay potency score (higher = more potent) of -0.391.

The sequence TTTGTGATGTAGTTCATGCAAC had a sensor-assay potency score (higher = more potent) of -0.216.

Turning to TTGATCTGTAACTTTCTAGTGT, the sensor-assay potency score (higher = more potent) turned out to be 0.218.

Sequence TTGACCTTGATCTGTAACTTTC came in with a sensor-assay potency score (higher = more potent) of -1.09.

The sequence TTTGTGCTTACAGAGTCGCTGT had a sensor-assay potency score (higher = more potent) of -0.405.

TTTTCTTTCTTGCCAGTCCTAA showed a sensor-assay potency score (higher = more potent) of -0.265.

Take TTGAATGTTGTACATTTTCCTT: the sensor-assay potency score (higher = more potent) was -1.1.

The sequence TTAGCTGCTCACACTGACCCTG displayed a sensor-assay potency score (higher = more potent) of -0.252.

The target of another experiment is CRX. The experiment is described as above. The following applies: shRNA.
On to TTGTAGTCCAGAGGGTCCATGG, for which the sensor-assay potency score (higher = more potent) is -1.32.

ACTCTGATCCTTGTAGTCCAGA came in with a sensor-assay potency score (higher = more potent) of -1.36.

As to TGATCCTTGTAGTCCAGAGGGT, the sensor-assay potency score (higher = more potent) is -0.793.

The sequence TTGATCTTCAGAGCCACCTCCT displayed a sensor-assay potency score (higher = more potent) of -0.746.

Sequence TTCTGAAGCCTGGAGCTCGTGG returned a sensor-assay potency score (higher = more potent) of -0.966.

Turning to TTTGACTTCTTCTTGGAGCAAG, the sensor-assay potency score (higher = more potent) was -0.501.

Regarding TGAACCAAACCTGAACCCTGGA, the sensor-assay potency score (higher = more potent) is -0.615.

TTTCTCAGGAATGCCATCCCGG showed a sensor-assay potency score (higher = more potent) of -0.63.

TAGGTCATGGCATAGGGGGCGG registered a sensor-assay potency score (higher = more potent) of -1.09.

The sequence TTGAACCAAACCTGAACCCTGG showed a sensor-assay potency score (higher = more potent) of -0.194.

TGTAGGAATCTGAGATGCCCAG: the sensor-assay potency score (higher = more potent) is -0.841.

In turn, TGTAAGCTGAACACCGAGCTGT gave a sensor-assay potency score (higher = more potent) of 0.575.

With TTTGGTTTGACTTCTTCTTGGA, the sensor-assay potency score (higher = more potent) worked out at 0.763.

For TTCAGAGCCACCTCCTCACGGG, the sensor-assay potency score (higher = more potent) is -0.313.

Consider TAGCTCTGGCCTGATAGGGAGG, for which the sensor-assay potency score (higher = more potent) was -0.851.

TTGGTTTGACTTCTTCTTGGAG had a sensor-assay potency score (higher = more potent) of -0.00294.

TAGGTGAATTTCCAGGTGCCCG: the sensor-assay potency score (higher = more potent) was -1.41.

In turn, AATAGGAGCTCGGAGACCCATA returned a sensor-assay potency score (higher = more potent) of -1.54.

For the sequence TTGTAGGTGAATTTCCAGGTGC, the sensor-assay potency score (higher = more potent) was -0.434.

TGAGAGAATCACTAGGACCTGT returned a sensor-assay potency score (higher = more potent) of -0.0623.

In the case of AATTCCAAGCTATCCACGGGGC, the sensor-assay potency score (higher = more potent) is -0.328.

In turn, TAGACGTCTGGGTACTGGGTCT registered a sensor-assay potency score (higher = more potent) of -0.0426.

The next experiment has as its target CRYGS. The description is as above. The following applies: shRNA.
For TATGTGTGGAAATCTGCACAGT, the sensor-assay potency score (higher = more potent) is -0.978.

TACAGGAGTGGATCTCTCGCAT gave a sensor-assay potency score (higher = more potent) of -0.237.

For the sequence TCCACTTTAATGGAGTTGCAGC, the sensor-assay potency score (higher = more potent) is -1.52.

In turn, TTACAGGAGTGGATCTCTCGCA returned a sensor-assay potency score (higher = more potent) of 0.0996.

In the case of TGAAATTGCTCCATGATGGAAG, the sensor-assay potency score (higher = more potent) was -0.169.

With TTTTTGTCTTCATAGAAAGTAA, the sensor-assay potency score (higher = more potent) was -0.778.

The sequence TTCATAGAAAGTAATCTTGGTT gave a sensor-assay potency score (higher = more potent) of -0.0295.

These data come from the OligoGym collection.
Further: reference of the scale not given here.
